# Screening results as filed in PubChem BioAssay.
# ERK AVP inh: inhibitors of vasopressin-stimulated ERK signaling pathway; HEK293-V1b, vasopressin-stimulated pERK AlphaScreen; Potency, µM (highest dose often 57.5 µM), inactives show top-dose activity, negative = inhibition, hits mostly inhibitors; 0.99% of 72,000 active; AID 995; further: nearly all actives have a fitted effect of over 55% in size
#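 qHTS, compounds titrated on V1b-expressing HEK293 cells. Preincubation 30 min at 37C, vasopressin 25 nM for 5 min, lysis 10 min, bead incubation 5 hr at room temperature.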
# ALOX15 inhib: 15-hLO (ALOX15) enzyme inhibition | Potency, µM (series often up to 57.1 µM), for inactives: top-dose activity change, negative = inhibition, usual class: inhibitors | AID 887 | 1.4% of 74,000 active | purified 15hLO-1, xylenol orange hydroperoxide absorbance | P16050; further: nearly all actives have a fitted effect of over 55% in size
#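 40 nM 15hLO-1 + cpd, 15 min RT; start w/ 50 uM AA (final), 6 min RT; stop/detect w/ 200 uM XO + 300 uM Fe(II) in 50 mM H2SO4, 30 min; A573/A405. Buffer 25 mM Hepes pH 7.5, 0.01% Triton X-100. No-enzyme wells as negative control.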
# FLuc inh: firefly luciferase inhibition; Potency, µM (top dose mostly 57.1 µM), for the others: at the highest dose activity change, negative = inhibition, actives largely listed as inhibitors; P08659; 2.2% of 72,000 active; purified firefly luciferase, luminescence, 8 min; further: nearly all actives have a fitted effect of over 40% in size
#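 qHTS concentration-response profiling: light output of P. pyralis luciferase with luciferin and 10 uM ATP, imidazole buffer pH 7.2. Read by luminescence after 8-min room-temperature incubation.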
# Hsp90 Hop PPI: changes Hsp90-Hop TPR2A binding signal, up or down. Potency, µM (top dose mostly 57 µM), for inactives: at the highest dose activity change, negative = inhibition. 0.44% of 71,000 active. AID 595. AlphaScreen TPR2A-His6 binding biotin-Hsp90 C-terminal peptide; active means well fitted curve in either direction with a large enough effect; inconclusive means small, poorly fitted or top-dose-only effect, or another doubt
# Tau filament bind: tau filament binding; P10636; recombinant tau filaments, thioflavin S fluorescence, 15 h; filaments grown with octadecylsulfate alongside compound; Potency, µM (top dose mostly 57.1 µM), without a hit: at the highest dose activity change, negative = inhibition; 2% of 71,000 active; AID 596;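 further: actives lower thioflavin S fluorescence by blocking filaments or displacing dye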
# Target sequence (P10636 whole entry, looked up): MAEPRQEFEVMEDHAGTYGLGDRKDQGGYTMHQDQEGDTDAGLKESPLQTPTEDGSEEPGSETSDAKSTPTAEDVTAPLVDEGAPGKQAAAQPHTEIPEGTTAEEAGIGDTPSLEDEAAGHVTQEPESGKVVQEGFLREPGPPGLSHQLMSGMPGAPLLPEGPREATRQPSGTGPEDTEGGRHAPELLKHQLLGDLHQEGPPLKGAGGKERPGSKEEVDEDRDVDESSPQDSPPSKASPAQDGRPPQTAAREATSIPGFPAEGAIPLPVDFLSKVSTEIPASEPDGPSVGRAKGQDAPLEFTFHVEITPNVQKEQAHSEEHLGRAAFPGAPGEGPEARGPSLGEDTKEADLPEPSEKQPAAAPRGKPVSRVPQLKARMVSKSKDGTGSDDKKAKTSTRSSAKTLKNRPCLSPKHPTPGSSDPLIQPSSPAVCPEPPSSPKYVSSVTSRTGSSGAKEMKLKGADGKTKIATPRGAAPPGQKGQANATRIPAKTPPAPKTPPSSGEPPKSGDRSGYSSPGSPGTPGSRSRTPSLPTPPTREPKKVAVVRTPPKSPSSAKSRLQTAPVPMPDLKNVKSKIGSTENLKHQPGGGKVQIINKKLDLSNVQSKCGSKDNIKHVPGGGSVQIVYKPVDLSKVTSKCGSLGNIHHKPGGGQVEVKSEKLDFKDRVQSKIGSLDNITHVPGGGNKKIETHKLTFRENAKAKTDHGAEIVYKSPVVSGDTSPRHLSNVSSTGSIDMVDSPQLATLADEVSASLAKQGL
#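 His-tagged recombinant human tau (exons 2, 3 and 10 included), 1 uM, was induced to fibrillize by 30 uM sodium octadecylsulfate with compound present. After 15 h at 37 C, thioflavine S fluorescence (ex 450, em 510 nm) was read.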
# Bst PK mod: pyruvate kinase (B. stearothermophilus) modulation. Potency, µM. 1.2% of 51,000 active. purified pyruvate kinase, luminescence ATP production; ribose 5-phosphate activator present at AC10. AID 361; in the data active means potency below about 11 µM; inconclusive means mostly about 12 µM to 25 µM;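 the screen sought inhibitors and activators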;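 further: scaled between full activation by ribose 5 phosphate and full inhibition by luteolin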
# * marks the source's active call; other numbers are inactive results; i = inactive; u = inconclusive; x = no result given; [ ] = remark or other dose. Hits are enriched below; roughly 6.1% of the tested compounds scored in any of these assays. Unless noted, the call rests on the fitted dose curve; in most records, active means well fitted curve in the direction sought with a large enough effect; inconclusive means small, poorly fitted or top-dose-only effect, or another doubt; inactive means no such curve, though single readings can be large; an effect the other way counts as inactive or inconclusive. Unless noted, on the % scale 0 is the no-effect control and ±100 the full control effect; potency means the concentration at half of the fitted maximal effect.
SMILES,ERK AVP inh,ALOX15 inhib,FLuc inh,Hsp90 Hop PPI,Tau filament bind,Bst PK mod
CN(CCCNC(=O)c1cn(C)c2ccc(S(=O)(=O)N(C)C)cc2c1=O)c1ccccc1,-15%,-4%,1%,-15%,6%,x
CCN(CC)CCCCNC(=O)c1ccc(Cc2nc3ccccc3[nH]2)cc1,x,1%,x,x,x,x
c1cncc(-c2nc(-n3ccnc3)c3ccccc3n2)c1,-13%,-6%,-1%[2.29 µM],-5%,-4%,x
CCN(CCCNC(=O)CCCN1C(=O)COc2ccc(C)cc21)c1cccc(C)c1,-24%,u,2%,-13%,16µM*,>57
NS(=O)(=O)c1ccc(Nc2nc(-c3ccc(O)cc3)cs2)cc1,u,25µM*,-3%,-10%,17%,u
CC1=c2c(oc3cc(O)c(Nc4c(C)cc(O)cc4O)c(C)c23)=CC(=O)C1=Nc1c(C)cc(O)cc1O,-9%[11.5 µM],u,-28%[11.4 µM],u,1.6µM*,x
CCCc1ccc(OCC(=O)O)cc1,-22%,6%,-5%,0%,0%,x
Cc1cc(C(=O)CSc2nnc(-c3ccco3)o2)c(C)n1Cc1ccco1,-23%,25µM*,-2%,-9%,34%,>57
O=C1CCCC=C1[C@H](O)c1ccc([N+](=O)[O-])cc1,-1%[11.5 µM],16%[11.4 µM],1%[11.4 µM],x,x,x
Cc1cc(=Nc2ccc3c(c2)c(N)cc(C)[n+]3C)nc(N)n1C,5%[11.5 µM],48%[11.4 µM],6%[11.4 µM],-6%[11 µM],102%[11.4 µM],x
CCOC(=O)c1c(C)[nH]c(C(=O)COC(=O)c2ccncc2)c1C,-16%,-2%,-2%,-1%,-18%,>57
Cn1c(CNc2ccccc2)nc2ccccc21,x,6%,x,x,x,x
CC1=C(/C=C/C(C)=C/C=C/C(C)=C/CO)C(C)(C)CCC1,30%,u,x,-1%,32µM*,x
Cc1ccccc1-c1cc(N2CCNCC2)ncn1,-9%,11%,0%[2.29 µM],-8%,0%,x
COc1ccc2nc(-c3ccccc3)[nH]c2c1,-12%,2%,6.3µM*,-2%,8%,6*
COc1cccc(-c2nc(NCc3ccccc3)c3ccccc3n2)c1,u,-24%,-10%[2.29 µM],-7%,-5%,x
Cc1ccc(Nc2cccccc2=O)cc1,-21%,-7%,25µM*,-3%,-23%,i
COC(=O)c1ccc(CSc2nccn2C)cc1,-11%,-4%,-5%,3%,27%,>57
COc1ccc(CCNc2oc(COc3ccc(Br)cc3)nc2C#N)cc1OC,20µM*,-14%,-6%,u,72%,x
Cc1noc(C)c1C(=O)Nc1c(F)cc(F)cc1Br,-10%,-2%,0%,-5%,-9%,>57
C/C(Cl)=C\Cn1c(N2CCCC2)nc2c1c(=O)[nH]c(=O)n2C,25µM*,4%,2%,-3%,3%,>57
COc1ccccc1-c1ccc2ncnc(N3CCOCC3)c2c1,10µM*,-1%,-1%[2.29 µM],6%,11%,x
Cc1ccc(S(=O)(=O)c2c(N)n(/N=C/c3ccco3)c3nc4ccccc4nc23)cc1C,-1%,u,1%,-5%,16µM*,>57
CC[N+](C)(CC)CCN1C(=O)c2ccccc2S1(=O)=O,6%[11.5 µM],2%[11.4 µM],1%[11.4 µM],0%[11 µM],-8%[11.4 µM],x
Fc1ccc(-n2[nH]nnc2=S)cc1N1CCCC1,-14%,25µM*,-4%,-7%,-17%,>57
CCOc1ccc(C2C(C#N)=C(N)SC(N)=C2C#N)c(OCC)c1,u,10µM*,0%,-8%,63%,>57
COCCNc1ncncc1-c1ccccc1OC,6%,-7%,2%[2.29 µM],-8%,-1%,x
c1ccc2c[n+](CCCC[n+]3ccc4ccccc4c3)ccc2c1,11%[11.5 µM],3%[11.4 µM],2%[11.4 µM],-3%[11 µM],3.2µM*,x
O=C(NC1CCCC1)c1ccc2nc(-c3ccco3)c(-c3ccco3)nc2c1,u,10µM*,u,-24%,-19%,x
O=[N+]([O-])c1cc(N(CCO)CCO)ccc1NCCO,-18%,-21%,x,-21%,-13%,x
